From PubChem
This is a sample that favours compounds with a hit; in the whole collection about 2% have one here.
Jurkat NFkB inh = lowers PMA/ionomycin-induced NF-kB signal in Jurkat cells; PMA/ionomycin-induced NF-kB luciferase reporter, luminescence; inhibition, % at 4 µM; actives 0.53% (n = 330,000); AID 435003; in the data active means inhibition above about 50%
Shn3 inh set2 = reduces Shn3 3'UTR luciferase signal in osteoblasts | inhibition, % at 12.5 µM | actives 0.52% (n = 360,000) | AID 588674 | Clone20 osteoblast Shn3 3'UTR firefly luciferase, 24 h;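 active means mean inhibition of at least 75% with every replicate also reaching 75%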;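 further: 0% = median of neutral control wells and 100% = pilot-screen positive control compound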
Beta apoptosis = blocks beta cell apoptosis; INS-1E cytokine-induced death, ATP luminescence, 48 h; percent of positive-control rescue, neutral wells zero; protection from apoptosis, % (test concentration not listed); actives 0.8% (n = 300,000); AID 435005;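 active means Every replicate reaches about 75%, or at least half do and their mean reaches it too, limit read from the data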;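 further: 0% = cytokine-treated negative control wells and 100% = positive control rescue; higher means more ATP so stronger rescue from cytokine killing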
697 NFkB inh = inhibitors of the PMA/ionomycin-induced NF-kB reporter in 697 B cells. AID 435022. actives 0.33% (n = 330,000). 697 B-cell NF-kB luciferase reporter, 16 h. inhibition, % at 4 µM; in the data active means inhibition above about 35%
Calb FLC = C. albicans growth modulation with fluconazole; C. albicans CaCi-2 (fluconazole-resistant clinical isolate) + fluconazole, Alamar Blue growth, 48 h; growth inhibition, % (no concentration beside the values); actives 0.57% (n = 300,000); AID 1979;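 active means growth inhibition above about 58% in most replicates, limit read from the data, passing the limit was not always enough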;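 further: all wells also contain fluconazole at 8 µg/ml as a sub-toxic cotreatment; 0% = median of DMSO wells and 100% = median of geldanamycin control wells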
* hit, by the source's call.

For CC(C)(C)n1ncc2c(=O)n(Cc3cccc(Cn4cnc5c(cnn5C(C)(C)C)c4=O)c3F)cnc21 the results were Jurkat NFkB inh -2, Shn3 inh set2 89*, Beta apoptosis 87* and 697 NFkB inh -1.
Screening CCC(=O)OCCNc1cc(Sc2nc3ccccc3[nH]2)c2nonc2c1[N+](=O)[O-] returned Shn3 inh set2 96* and Beta apoptosis -3.
Screening COc1ccc(-c2ccc(=O)n(CC(=O)Nc3cccc(O)c3)n2)cc1OC returned Jurkat NFkB inh -1, Shn3 inh set2 7, Beta apoptosis -11, 697 NFkB inh -18 and Calb FLC 111*.
Cc1cc(C)c2c(N)c3cccc(C)c3nc2n1 was read as Shn3 inh set2 -21, Beta apoptosis 98* and Calb FLC 9.
`COc1cc2ccccc2cc1C(=O)NNC(=O)c1ccccc1O` gave Jurkat NFkB inh 3, Shn3 inh set2 19, Beta apoptosis 7, 697 NFkB inh -23 and Calb FLC 95*.
For COc1ccc(CN2C(=NC(=O)C3CC3)SC3CS(=O)(=O)CC32)cc1OC (configuration not stated) the results were Jurkat NFkB inh -10, Shn3 inh set2 -10, Beta apoptosis -6, 697 NFkB inh 18 and Calb FLC -1.
Screening Oc1ccc(Cl)cc1-c1cc(-c2ccccc2Cl)[nH]n1 returned Jurkat NFkB inh -25, Shn3 inh set2 -72, Beta apoptosis 4, 697 NFkB inh -26 and Calb FLC -8.
Screening CC(C)Oc1ccc(S(=O)(=O)N2CCCCC2)cc1NC(=O)CN1CCCC1c1cccs1 (configuration not stated) returned Jurkat NFkB inh -4, Shn3 inh set2 inconclusive, Beta apoptosis 92* and 697 NFkB inh -4.
Screening CCOc1ccc(C(=O)NCc2ccc3c(c2)OCO3)cc1 returned Jurkat NFkB inh 7, Shn3 inh set2 -2, Beta apoptosis -2, 697 NFkB inh 10 and Calb FLC -19.
COc1ccc(-c2nnc(NC(=O)c3ccc(S(=O)(=O)N4CCCc5ccccc54)cc3)o2)cc1 was read as Jurkat NFkB inh 17, Shn3 inh set2 40, Beta apoptosis 3, 697 NFkB inh -58 and Calb FLC 101*.
`Cc1ccc(S(=O)(=O)NCc2ccncc2)cc1` gave Jurkat NFkB inh 35, Shn3 inh set2 75, Beta apoptosis 53, 697 NFkB inh -28 and Calb FLC 37.
For O=C(NCCc1ccccn1)C1CCN(S(=O)(=O)c2ccc3ccccc3c2)CC1 the results were Jurkat NFkB inh -5, Shn3 inh set2 -2, Beta apoptosis -3, 697 NFkB inh 3 and Calb FLC 24.
`COc1cc(C(=O)O[C@H]2CC(C)=CC[C@@]3(C)CC[C@@](O)(C(C)C)[C@H]23)ccc1O` gave Jurkat NFkB inh -16, Shn3 inh set2 21, Beta apoptosis 2, 697 NFkB inh 5 and Calb FLC 15.
`COc1ccc(-n2c(O)c(/C=N/Nc3nc(C)cc(C)n3)c3ccccc3c2=O)cc1OC` gave Jurkat NFkB inh 2, Shn3 inh set2 91*, Beta apoptosis 24, 697 NFkB inh 13 and Calb FLC 28.
Cc1ccc(S(=O)(=O)Nc2ccc(O)c3ccccc23)c(C)c1 was read as Shn3 inh set2 1, Beta apoptosis 96* and Calb FLC -16.
`CCOC(=O)CNc1nc(Cl)nc(Nc2ccc(C)cc2)n1` gave Jurkat NFkB inh -2, Beta apoptosis -5, 697 NFkB inh 22 and Calb FLC 7.
CC(=O)NC(c1ccco1)c1cc(F)c2cccnc2c1O (configuration not stated) was read as Jurkat NFkB inh 8, Shn3 inh set2 -14, Beta apoptosis 82* and 697 NFkB inh -7.
Screening C[C@H](CO)N1C[C@H](C)[C@@H](CN(C)Cc2ccc(-c3ccccc3)cc2)Oc2c(NC(=O)Nc3ccc4c(c3)OCO4)cccc2C1=O returned Jurkat NFkB inh -8, Shn3 inh set2 -26, Beta apoptosis 0 and 697 NFkB inh 2.
CCCC(C)(C)C(=O)N1CCC1(C)C(=O)NS(=O)(=O)c1ccc(Br)cc1 (configuration not stated) was read as Shn3 inh set2 -15.
`O=C(Nc1nc2c(s1)CCCC2)c1ccc(N2C(=O)CCC2=O)cc1` gave Jurkat NFkB inh 0, Shn3 inh set2 -58, 697 NFkB inh -63 and Calb FLC -3.
Cc1nccn1CCC(=O)NC1CC(C)(C)Cc2c1cnn2-c1ccccc1 (configuration not stated) was read as Shn3 inh set2 6.
